From PubChem BioAssay (NCI)
Compounds without any hit were thinned out: in the full panel of roughly 83,000, 20% have a hit.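 Activity criterion: percent growth below 10, measured after cells in 96-well plates were exposed to a single compound concentration for 48 hours.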 Unmarked numbers belong to inactive results. Calls of active or inactive are those of the source.

Experiments:
Assay in all cases: NCI-60 one-dose screen, 48 h (100 = growth as untreated, 0 = no growth, -100 = all killed)
Details in all cases: 10 µM unless noted
NCI-H23 lung = system: NCI-H23 lung
NCI-H226 lung = system: NCI-H226 lung
NCI-H322M lung = system: NCI-H322M lung
HOP-62 NSCLC = system: HOP-62 NSCLC
NCI-H460 lung = system: NCI-H460 lung
HOP-92 NSCLC = system: HOP-92 NSCLC
NCI-H522 lung = system: NCI-H522 lung
A549/ATCC NSCLC = system: A549/ATCC NSCLC
786-0 renal = system: 786-0 renal
COLO 205 colon = system: COLO 205 colon
DU-145 prostate = system: DU-145 prostate
K-562 leukemia = system: K-562 leukemia
MALME-3M melanoma = system: MALME-3M melanoma
MDA-MB-231 breast = system: MDA-MB-231 breast
RXF 393 renal = system: RXF 393 renal
SF-268 CNS = system: SF-268 CNS
SF-295 CNS = system: SF-295 CNS
SF-539 CNS = system: SF-539 CNS
UACC-257 melanoma = system: UACC-257 melanoma
M14 melanoma = system: M14 melanoma

SMILES	growth (NCI-H23 lung)	growth (NCI-H226 lung)	growth (NCI-H322M lung)	growth (HOP-62 NSCLC)	growth (NCI-H460 lung)	growth (HOP-92 NSCLC)	growth (NCI-H522 lung)	growth (A549/ATCC NSCLC)	growth (786-0 renal)	growth (COLO 205 colon)	growth (DU-145 prostate)	growth (K-562 leukemia)	growth (MALME-3M melanoma)	growth (MDA-MB-231 breast)	growth (RXF 393 renal)	growth (SF-268 CNS)	growth (SF-295 CNS)	growth (SF-539 CNS)	growth (UACC-257 melanoma)	growth (M14 melanoma)
O=C1c2ccccc2OC=C(c2ccccc2)N1CCCCNc1ccc(F)cc1	90.1%	87.5%	90.3%	85.1%	97.9%	21.8%	69.5%	68.9%	68.2%	67.6%	98.9%	68.1%	82.3%	74.9%	97.9%	78.3%	86%	100%	83.6%	76.7%
CC/C(=C(\CC)c1ccc(OCCN(CC)CC)cc1)c1ccc(OCCN(CC)CC)cc1	40.7%	62.7%	60.7%	36.9%	31.8%	-10.2% (active)	16.2%	37.1%	22%	4.87% (active)	73.9%	12.7%	-42.8% (active)	5.07% (active)	-4.27% (active)	55.2%	-13.9% (active)	-35% (active)	-51.8% (active)	-0.0375% (active)
COc1cc(/C=C/C(=O)c2c(C)[n+]([O-])c3ccccc3[n+]2[O-])ccc1O	95.5%	98.5%	99.4%	125%	91.4%	42.2%	71%	103%	62.4%	121%	101%	85.2%	103%	81.5%	111%	95.5%	89.3%	100%	98.9%	103%
COc1ccc(N)c(S)c1	92.3%	92.8%	106%	90.5%	106%	88.4%	84.5%	77.1%	107%	84.5%	102%	97.4%	101%	86.7%	111%	105%	100%	101%	80.5%	101%
COc1cccc(-c2nc3sccn3c2-c2ccnc(NCCNC(=O)c3ccccc3)n2)c1	87.3%	79.3%	110%	111%	84.9%	77.8%	61.8%	75.3%	78.4%	51.8%	100%	67.5%	26.7%	83.5%	86.3%	92.7%	85.4%	97.7%	69.7%	40.1%
Cc1ccc(-c2cn3cc([N+](=O)[O-])ccc3n2)cc1	83.5%	72.2%	95.9%	91.4%	97.6%	110%	71.3%	85.5%	91.9%	94.4%	68.8%	82%	103%	79.1%	90.4%	77.3%	101%	91.2%	87.4%	72.5%
COC(=O)c1oc2c(C(C)=O)c(OCCCN(C)C)ccc2c1C	97.3%	96.1%	82.2%	123%	118%	28.1%	86.4%	110%	96%	109%	150%	73.3%	72.3%	95%	96.1%	207%	109%	124%	106%	123%
O=[N+]([O-])c1ccccc1NC1c2ccccc2Oc2ccccc21	79.1%	78%	74.6%	70%	15.1%	48.4%	26.3%	44.9%	94.5%	69.3%	58.3%	11.2%	48.4%	71.7%	81.1%	41.2%	23.6%	58.2%	74.2%	36.6%
NCC(=O)NS(=O)(=O)OC[C@H]1O[C@@H](n2cnc3c(N)ncnc32)[C@H](O)[C@@H]1O	5.7% (active)	-54.6% (active)	-1.74% (active)	-32.1% (active)	3.35% (active)	17.3%	-51.6% (active)	9.7% (active)	-7.02% (active)	48.5%	-31.7% (active)	7.38% (active)	-2.82% (active)	2.61% (active)	-36.6% (active)	3.78% (active)	-33.7% (active)	-9.36% (active)	27.4%	-23.1% (active)
O=C(C[n+]1ccccc1Cl)c1ccc2c(c1)CCCC2	92%	112%	106%	90.6%	107%	95.1%	87.4%	85.6%	75.5%	56.3%	97.1%	82.9%	81.8%	99.7%	95.8%	99.5%	99.4%	97.6%	101%	86.2%
COc1cc(Br)c(-c2nc(-c3ccccc3)c(-c3ccccc3)n2Cc2ccccc2)cc1OC	46.8%	70.4%	75.1%	91.8%	48.9%	45.7%	39.6%	37%	67.9%	30.2%	72.6%	31.5%	57.8%	71.2%	72.2%	67.9%	34.5%	76%	59.2%	53.1%
CCOC(=O)c1noc2c1CCc1c-2cn(Cc2ccc(OC)cc2)c1-c1cc(OC)c(OC)c(OC)c1	42.9%	40.8%	52.2%	22.8%	8.9% (active)	63.4%	3.83% (active)	43.5%	34.7%	1.98% (active)	24.5%	7.62% (active)	76.9%	-1.46% (active)	11.7%	41.5%	21.2%	-10.4% (active)	54.3%	3.01% (active)
O=C(NCCNc1nccc(-c2c(-c3cccc(O)c3)nc3sccn23)n1)c1ccccc1O	57.4%	80.5%	72.3%	114%	57%	59.9%	29%	43.3%	64.6%	66.5%	67.2%	40.5%	14.6%	48.4%	50.9%	62.5%	46.4%	61.9%	14.8%	16.7%
CCOC(=O)C1CSC(C)(C(=O)OCC)N1 (stereo not given)	99.5%	95.5%	104%	90.6%	106%	84.7%	76.7%	98.9%	90.8%	105%	108%	103%	98.4%	107%	115%	106%	106%	104%	111%	98.7%
CC(C)[C@@H]1NC(=O)[C@]2(C)CSC(=N2)c2ccnc(c2)CNC(=O)C[C@@H](/C=C/CCS)OC1=O	12.6%	11.8%	4.39% (active)	6.46% (active)	9.2% (active)	-16.5% (active)	-18.4% (active)	-1.52% (active)	6.38% (active)	-70.3% (active)	10.5%	6.95% (active)	14.6%	11.5%	-61.7% (active)	13%	-1.44% (active)	17.2%	-25% (active)	8.55% (active)
COC(=O)c1ccc2c(c1)Oc1ccc(Cl)cc1-c1cc(C)nn1-2	78.1%	37.4%	81.9%	37.6%	14%	61.1%	82.3%	40.5%	69.5%	69.6%	82.3%	89.5%	80%	60.7%	91.8%	80.5%	24.6%	68.4%	108%	89%
